Results on 39 compounds are retold here after PubChem BioAssay (Tox21).

Records with an inconclusive call do not appear. Unmarked numbers belong to inactive results. Active and inactive are the calls of the source. Calls come from the whole dose curve; as a rule, active = well fitted cell-killing curve with a large enough effect in the repeat runs; inconclusive = weak or mixed curves, or effect the other way; inactive = flat fitted curve, though single readings scatter.
% is set by controls: 0 for no effect and ±100 for the full control effect; potency is the fitted concentration of half-maximal effect.

A short description of the assay: cAMP Responsive Elements (CRE) small molecule agonists, cell-based qHTS assay: qHTS cell viability counter screen (AID 2060914). Note: nearly all actives have a fitted effect of over 50% in size. Particulars: CRE-bla HEK293T viability, CellTiter-Glo luminescence, 5 h; series mostly up to 92.4 µM; activity change, negative = cytotoxicity: at the top concentration. The method, boiled down:
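Cytotoxicity was measured as ATP luminescence (CellTiter-Glo, 30 min at room temperature) in the same wells as the CRE-bla FRET read-out. HEK293T CRE-bla cells had 3 h compound exposure at 37C/5% CO2.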
`OCCN1CCN(CCCN2c3ccccc3C=Cc3ccccc32)CC1`: the “activity change, negative = cytotoxicity” value is 9% [at 42.5 µM].
On to `F[B-](F)(F)F`, for which the Potency result was “inactive”.
With `CCCCCCCCOC(=O)c1cc(O)c(O)c(O)c1`, the “activity change, negative = cytotoxicity” value was -23.5%.
For the compound `COC(=O)c1ccc2cc(C(=O)OC)ccc2c1`, the activity change, negative = cytotoxicity is -17.3% [at 18.9 µM].
Same read-out and setting: the figure for `On1ccccc1=S` is -8.84%.
Still for that read-out and setting: to `COP(=O)(OC)OC(c1ccc(Cl)cc1)P(=O)(OC)OC` (centres undefined) belongs 1.73% [at 42.5 µM].
Consider `O=c1cc(-c2ccccc2)oc2ccc3ccccc3c12`, for which the Potency is 21.7 µM (active).
As for `COc1ccnc2c1CCCCC2S(=O)c1nc2ccccc2[nH]1` (centres undefined), the “activity change, negative = cytotoxicity” value is 6.54% [at 42.5 µM].
The same measure, in the same setting: to `Cn1c(=O)c2c(ncn2CC(=O)O)n(C)c1=O` belongs 12.4% [at 42.5 µM].
For `C=CCOC(=O)C(=C)C`, the Potency result is “inactive”.
With `O=C(Oc1ccccc1)c1ccc(O)cc1`, the Potency entry is “inactive”.
As for `Oc1ccc(-c2ccccc2)c(Cl)c1`, the “activity change, negative = cytotoxicity” value is -21.1%.
`CCC(O)OC(O)CC` (centres undefined): the Potency result was “inactive”.
With `CC(C)COC(=O)COc1cc(Cl)c(Cl)cc1Cl`, the “activity change, negative = cytotoxicity” value was 5.51%.
As for `COC(/C=C(\C)CCC=C(C)C)OC`, the “activity change, negative = cytotoxicity” value was -0.937%.
On to `Cc1c2ccccc2c(C)c2c1ccc1ccccc12`, for which the Potency entry is “inactive”.
`CCCC(C)CO` (centres undefined): the “activity change, negative = cytotoxicity” value is 1.25%.
In the case of `Nc1ccc(S(=O)(=O)Nc2nccs2)cc1`, the Potency result was “inactive”.
With `COc1ccnc(CS(=O)c2nc3ccc(OC(F)F)cc3[nH]2)c1OC` (centres undefined), the “activity change, negative = cytotoxicity” value was -10% [at 42.5 µM].
The same measure, in the same setting: to `CCC(C)n1ncn(-c2ccc(N3CCN(c4ccc(OC[C@H]5CO[C@](Cn6cncn6)(c6ccc(Cl)cc6Cl)O5)cc4)CC3)cc2)c1=O` (some centres undefined) belongs 3.01% [at 42.5 µM].
For the compound `O=C1O[C@H]([C@H](O)CO)C(O)=C1O`, the Potency entry is “inactive”.
Turning to `CCCCC(CC)COC(=O)c1ccccc1O` (centres undefined), the “activity change, negative = cytotoxicity” value is 3.23% [at 42.5 µM].
`C=CCOC(=O)c1ccc(C(=O)OCC=C)c(C(=O)OCC=C)c1`: the “activity change, negative = cytotoxicity” value was -3.72%.
On to `O=C(Cl)c1ccc(C(=O)Cl)cc1`, for which the Potency entry was “inactive”.
With `Cc1[nH]cnc1CN1CCc2c(c3ccccc3n2C)C1=O`, the “activity change, negative = cytotoxicity” value is -12.1% [at 42.5 µM].
Consider `Oc1ccc2cc(SSc3ccc4cc(O)ccc4c3)ccc2c1`, for which the Potency entry is “inactive”.
In the case of `CC(C)c1ccc(O)c(C(C)C)c1`, the “activity change, negative = cytotoxicity” value is -12.8%.
Same read-out and setting: the figure for `COC(=O)CSc1cc(N=c2sc(=O)n3n2CCCC3)c(F)cc1Cl` is 3.56%.
Still for that read-out and setting: the figure for `CC(=O)CC(C)=O` is 0.254%.
Regarding `O=C1Nc2ccc([N+](=O)[O-])cc2C1=O`, the “activity change, negative = cytotoxicity” value is 19.6%.
On to `CC1(C)S[C@@H]2[C@H](NC(=O)C(C(=O)O)c3ccccc3)C(=O)N2[C@H]1C(=O)O` (some centres undefined), for which the “activity change, negative = cytotoxicity” value was 5.26% [at 42.5 µM].
Consider `O=C(O)c1ccc2c(c1)C(=O)OC2=O`, for which the Potency entry was “inactive”.
With `C=C/C(C)=C/C/C=C(\C)CCC=C(C)C`, the “activity change, negative = cytotoxicity” value was 3.37%.
Same read-out and setting: the figure for `CC(=O)Oc1ccc(C(=C2CCCCC2)c2ccc(OC(C)=O)cc2)cc1` is 8.89% [at 42.5 µM]; for `O=C(Nc1ccc(Oc2ccc(Cl)cc2)c(Cl)c1)c1cc(I)cc(I)c1O` it is -8.99% [at 42.5 µM].
For `COCC(=O)Nc1c(I)c(C(=O)NCC(O)CO)c(I)c(C(=O)N(C)CC(O)CO)c1I` (centres undefined), the “activity change, negative = cytotoxicity” value was -6.23% [at 42.5 µM].
The same measure, in the same setting: the figure for `CC(CC(C)(C)C)CC(C)(C)CC(C)(C)C` (centres undefined) is 15.8% [at 42.5 µM]; for `Oc1ccc(N=Nc2ccccc2)cc1` it is -24.8%.
With `CCCCC(CC)COP(=O)(OCC(CC)CCCC)OCC(CC)CCCC` (centres undefined), the Potency entry is “inactive”.
